# PubChem BioAssay (NCI)
# Several values for one entry are separate records, joined by “and”; a condition that tells them apart may be missing. Identical values can stand only once. The panel holds about 79,000 compounds, 15% with a hit somewhere; the sample as a whole holds those more often. Unmarked numbers belong to inactive results. Activity calls are given as the source filed them. Rule as the data show it: active = growth inhibition above about 70%; inactive = the rest.
# What was measured:
# [1] = NCI Yeast Anticancer Drug Screen. Data for the mec2-1 strain (AID 157); settings: S. cerevisiae mec2-1 strain, stronger effect = higher value
# How it was run: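 Readout is yeast growth inhibition, normalised to vehicle-treated controls, in the mec2-1 strain exposed to compound.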
# [2] = NCI Yeast Anticancer Drug Screen. Data for the sgs1 mgt1 strain (AID 161);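 also: 0% = growth of cultures given vehicle only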; settings: S. cerevisiae sgs1 mgt1 strain, stronger effect = higher value
# How it was run: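 Percent growth inhibition was derived by comparing compound-exposed mutant yeast with vehicle-exposed cultures. The strain carries alterations in DNA damage repair.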
# [3] = NCI Yeast Anticancer Drug Screen. Data for the cln2 rad14 strain (AID 165);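 also: 0% = growth equal to vehicle treated cultures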; settings: S. cerevisiae cln2 rad14 strain, stronger effect = higher value
# How it was run: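 Relative to vehicle controls, growth inhibition of compound-treated cln2 rad14 yeast was recorded.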
# [4] = NCI Yeast Anticancer Drug Screen. Data for the bub3 strain (AID 167); settings: S. cerevisiae bub3 mutant strain, stronger effect = higher value
# How it was run: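 Mutant yeast screening strain plus compound; vehicle-treated cultures serve as the 0% inhibition reference.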
# [5] = NCI Yeast Anticancer Drug Screen. Data for the mlh1 rad18 strain (AID 175); settings: S. cerevisiae mlh1 rad18 strain growth inhibition, stronger effect = higher value
# How it was run: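 Test agents were incubated with a yeast strain of defined genotype (DNA damage repair defect). Inhibition of growth was derived by comparison with vehicle-exposed cultures.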
# [6] = NCI Yeast Anticancer Drug Screen. Data for the rad50 strain (AID 155);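 also: 0% = growth of vehicle-only cultures of the same strain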; settings: S. cerevisiae rad50 strain growth inhibition; at 50.0 µM; stronger effect = higher value
# How it was run: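 Vehicle-treated cultures provide the reference for the growth inhibition reported for compound-exposed, repair-deficient yeast.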
# [7] = at 5.0 µM (retest, dose inferred, filed as 0.5)
# [8] = at 50.0 µM (retest, dose inferred, filed as 5.0)
smiles,measurement,setting,value
COCc1c(C#N)c(Cl)nc(C)c1[N+](=O)[O-],growth inhibition,[1]; [7],7%
same,growth inhibition,[1]; [8],90% (active)
same,growth inhibition,[2]; [7],14%
same,growth inhibition,[2]; [8],94% (active)
same,growth inhibition,[3]; [7],2%
same,growth inhibition,[3]; [8],94% (active)
same,growth inhibition,[4]; [7],8%
same,growth inhibition,[4]; [8],97% (active)
same,growth inhibition,[5]; [7],0%
same,growth inhibition,[5]; [8],94% (active)
Cc1ccc(N2C(=O)C=CC2=O)cc1,growth inhibition,[1]; [7],99% (active)
same,growth inhibition,[1]; [8],99% (active)
same,growth inhibition,[1]; at 50.0 µM,99.5% (active)
same,growth inhibition,[2]; [7],89% (active)
same,growth inhibition,[2]; [8],99% (active)
same,growth inhibition,[2]; at 50.0 µM,99.7% (active)
same,growth inhibition,[3]; [7],92% (active)
same,growth inhibition,[3]; [8],100% (active)
same,growth inhibition,[3]; at 50.0 µM,99.5% (active)
same,growth inhibition,[4]; [7],99% (active)
same,growth inhibition,[4]; [8],99% (active)
same,growth inhibition,[4]; at 50.0 µM,98.9% (active)
same,growth inhibition,[5]; [7],82% (active)
same,growth inhibition,[5]; [8],100% (active)
same,growth inhibition,[5]; at 50.0 µM,99.2% (active)
COC(=O)C1=COC(C)C2CN3CCc4c([nH]c5cc(OC)c(OC)cc45)C3CC12 (centres undefined),growth inhibition,[6],14.2% and 5.35% and -4.65%
same,growth inhibition,[1]; at 50.0 µM,-5.4% and -5.6% and -9.7%
same,growth inhibition,[2]; at 50.0 µM,5.6% and 12.8% and -5.45%
same,growth inhibition,[4]; at 50.0 µM,26.4% and 18.1% and -20.4%
same,growth inhibition,[5]; at 50.0 µM,25.6% and -54.1% and -63.4%
COC1OC(COC(=O)c2ccccc2)C(OC(=O)c2ccccc2)C1OC(=O)c1ccccc1 (centres undefined),growth inhibition,[6],-15.4% and 7.8%
same,growth inhibition,[1]; at 50.0 µM,-2.5% and -10.2%
same,growth inhibition,[2]; at 50.0 µM,-3.65% and -3.95%
same,growth inhibition,[4]; at 50.0 µM,15.9% and -0.85%
same,growth inhibition,[5]; at 50.0 µM,9% and 4.6%
NC(=O)CC(N)C(=O)O (centres undefined),growth inhibition,[6],-4.4% and -5.3%
same,growth inhibition,[1]; at 50.0 µM,-30.1% and -1.65%
same,growth inhibition,[2]; at 50.0 µM,-10.8% and -4.4%
same,growth inhibition,[4]; at 50.0 µM,1.5% and -13.7%
same,growth inhibition,[5]; at 50.0 µM,0.7% and 2.65%
COc1ccc(C(C)=O)cc1OC,growth inhibition,[6],-0.95% and 6.35%
same,growth inhibition,[2]; at 50.0 µM,-1.4% and -3.3%
same,growth inhibition,[3]; at 50.0 µM,2.75% and -6.5%
same,growth inhibition,[4]; at 50.0 µM,3.25% and 2.6%
same,growth inhibition,[5]; at 50.0 µM,-4.15% and 1.65%
Nc1ccc(C(F)(F)F)cc1[N+](=O)[O-],growth inhibition,[6],-33.3% and 12.1%
same,growth inhibition,[1]; at 50.0 µM,-19.9% and 5.6%
same,growth inhibition,[2]; at 50.0 µM,-49.6% and 12.5%
same,growth inhibition,[4]; at 50.0 µM,-35.1% and 3.5%
same,growth inhibition,[5]; at 50.0 µM,-22.5% and 9.15%
CCCCC(CC)CCC(C)OC(=O)CCl (centres undefined),growth inhibition,[6],15.4% and 0.5%
same,growth inhibition,[2]; at 50.0 µM,2.5% and -19.6%
same,growth inhibition,[4]; at 50.0 µM,-6.25% and -15.2%
same,growth inhibition,[5]; at 50.0 µM,-1.9% and 10.2%
O=C1CC(=P(c2ccccc2)(c2ccccc2)c2ccccc2)C(=O)N1c1ccccc1,growth inhibition,[1]; at 50.0 µM,-15.6% and -12%
same,growth inhibition,[2]; at 50.0 µM,-7.95% and 42.8%
same,growth inhibition,[3]; at 50.0 µM,5.05% and 33.2%
same,growth inhibition,[4]; at 50.0 µM,-9.45% and 10.2%
same,growth inhibition,[5]; at 50.0 µM,-12.8% and 21.6%
